Screening results: PubChem BioAssay, National Center for Advancing Translational Sciences (NCATS)
Compounds with a hit are over-represented: about 8.5% of the library has one in this group of screens.
Sfp PPTase inh = Sfp phosphopantetheinyl transferase inhibition; Q9F4F7; Biochemical Sfp PPTase activity, qHTS; Potency, µM, usual class: inhibitors; 3.5% of 310,000 active; AID 1490;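 also: the enzyme is Sfp with the accession as filed and its product quenches rhodamine fluorescence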
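Fluorescence-quenching assay: 15 nM Sfp-PPTase preincubated 15 min at room temperature with compound, then 5 uM rhodamine-CoA and 12.5 uM BHQ-2-labelled YbbR peptide added. Fluorescence (ex 525/em 598 nm) read at start and after 30 min; difference gives rate.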
JMJD2E inh = inhibitors of human JMJD2E histone demethylase; AID 2147; JMJD2E catalytic domain, FDH-coupled NADH fluorescence (FDH is formaldehyde dehydrogenase); B2RXH2; Potency, µM (highest dose often 57.1 µM), usual class: inhibitors; 1.6% of 230,000 active; active = well fitted inhibition curve with a large enough effect, not every such curve was filed as active; inconclusive = small, poorly fitted or top-dose-only effect, or another doubt; inactive = no such curve, though single readings can be large or run the other way; also: nearly all actives have a fitted effect of over 50% in size
Target sequence (B2RXH2 1-337 limits assumed): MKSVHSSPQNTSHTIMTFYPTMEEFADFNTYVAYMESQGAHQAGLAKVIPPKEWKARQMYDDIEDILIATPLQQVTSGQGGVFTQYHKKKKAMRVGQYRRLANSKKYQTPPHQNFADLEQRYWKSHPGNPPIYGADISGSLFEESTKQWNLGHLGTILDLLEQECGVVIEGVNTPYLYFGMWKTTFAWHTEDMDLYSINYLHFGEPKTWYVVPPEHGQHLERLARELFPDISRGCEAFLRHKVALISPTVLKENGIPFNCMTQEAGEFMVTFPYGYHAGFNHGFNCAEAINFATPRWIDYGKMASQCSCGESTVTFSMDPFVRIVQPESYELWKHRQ
ALDH1A1 inh = blocks purified human ALDH1A1 activity; P00352; 7.3% of 220,000 active; AID 1030; Purified ALDH1A1, NADH fluorescence, propionaldehyde substrate; Potency, µM (highest dose often 75.3 µM), most hits filed as inhibitors; active = well fitted inhibition curve with a large enough effect, not every such curve was filed as active; inconclusive = small, poorly fitted or top-dose-only effect, or another doubt; inactive = no such curve, though single readings can be large or run the other way
NPSR antagonist = neuropeptide S receptor (human) antagonism, cAMP. Q6W5P4. CHO-NPSR cells, cAMP TR-FRET, antagonist mode. Potency, µM (top dose mostly 38.3 µM), most hits filed as inhibitors. 1% of 220,000 active. AID 1461; also: nearly all actives have a fitted effect of over 50% in size
Coupling enz = inhibits coupling enzyme system, counter-screen for aldolase hits | 0.67% of 290,000 active | activity change, negative = inhibition, % at 58.2 µM, hits read low | coupling enzyme system counterscreen, AmpLite Red fluorescence | AID 2472; in the data active = activity change below about -30%
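Activity here indicates interference with the coupling reaction, not aldolase inhibition. Compounds at 57.5 uM final met coupling enzymes for 10 min at RT; substrate and AmpLite Red detection followed, with a 525/598 nm fluorescence read after 20 min.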
GoLoco inh red = inhibitors of human Gai1-RGS12 GoLoco interaction (red fluorophore). P63096. 0.44% of 230,000 active. Potency, µM (series often up to 61.6 µM), actives largely listed as inhibitors. Gai1:RGS12 GoLoco peptide FP, rhodamine, 10 min; active = well fitted inhibition curve with a large enough effect, not every such curve was filed as active; inactive = no such curve, though single readings can be large or run the other way; also: nearly all actives have a fitted effect of over 30% in size
Large screens that a line does not name were inactive; ! = a repeat was not active. Unless noted, calls follow the shape of the dose curve; as a rule, active = well fitted curve in the direction sought with a large enough effect; inconclusive = small, poorly fitted or top-dose-only effect, or another doubt; inactive = no such curve, though single readings can be large; an effect the other way counts as inactive or inconclusive.

Cc1ccc(N/N=C2\CC(=O)c3ccccc32)cc1Cl	JMJD2E inh 22µM, ALDH1A1 inh 25µM
O=C(Oc1ccccc1)N1CCC[C@@]2(CCN(c3ccccc3)C2)C1	none (no result: JMJD2E inh, NPSR antagonist)
CCOCCCn1c(=S)[nH]c2cc(C(=O)NCC(OC)OC)ccc2c1=O	ALDH1A1 inh 8.91µM
COC(=O)c1nc(N)sc1-c1ccc(Cl)c(Cl)c1	JMJD2E inh inconclusive (no result: ALDH1A1 inh)
CC(=O)OC[C@@H]1O[C@H](C/C=N\OCC[C@H]2C=C[C@H](OC(C)=O)[C@@H](COC(C)=O)O2)C=C[C@@H]1OC(C)=O	none (no result: JMJD2E inh, NPSR antagonist, GoLoco inh red)
COc1ccc(N=Cc2cc(Cc3ccccc3Cl)cc([N+](=O)[O-])c2O)cc1OC	JMJD2E inh inconclusive, ALDH1A1 inh 7.1µM
O=C(CSc1ncn[nH]1)Nc1ccccc1-c1ccccc1	ALDH1A1 inh inconclusive
CCN(Cc1ccncc1)S(=O)(=O)c1ccc(C(C)=O)cc1	Sfp PPTase inh 79µM, ALDH1A1 inh 7.9µM, NPSR antagonist inconclusive
COc1ccc([N+](=O)[O-])cc1NC(=O)Cc1ccccc1Cl	none
O=C(CCN1C(=O)C2C3C=CC(C3)C2C1=O)N1CCN(c2ccccc2F)CC1 (stereo not given)	ALDH1A1 inh inconclusive
CCN1C(=O)[C@@H]2C(C(=O)c3cnccn3)=NN[C@@H]2C1=O	none (no result: ALDH1A1 inh)
C=CCOc1ccc(C2N3CC4(CC)CN2CC(CC)(C3)C4=O)cc1 (stereo not given)	ALDH1A1 inh inconclusive (no result: GoLoco inh red)
N#Cc1c(SCC(=O)O)nc(-c2ccccc2)c2c1CCCC2	ALDH1A1 inh 17.8µM (no result: GoLoco inh red)
Cc1ccc2nc(/C(C#N)=C\c3ccc(N4CCOCC4)o3)[nH]c2c1	ALDH1A1 inh inconclusive
CCOC(=O)c1sc(=S)n(C)c1NC(=O)c1ccccc1C	Sfp PPTase inh 22µM, ALDH1A1 inh 10µM
O=C1c2ccccc2C(Nc2ccc(Cl)cn2)N1Cc1ccccc1 (stereo not given)	ALDH1A1 inh 13µM, NPSR antagonist inconclusive
CCCN1Cc2cccc(C(=O)NC(CC(=O)OCC)c3ccc(C)cc3)c2C1=O (stereo not given)	ALDH1A1 inh 12.6µM
O=c1[nH]c(N/N=C\c2ccc3c(c2)OCO3)nc2ccccc12	Sfp PPTase inh 20µM, ALDH1A1 inh inconclusive
CCCNS(=O)(=O)c1ccc(CCC(=O)Nc2ccc3c(c2)OCCO3)cc1	ALDH1A1 inh 10µM
O=C(CSc1nnc(-c2cccnc2)o1)c1cc2ccccc2oc1=O	Sfp PPTase inh inconclusive, ALDH1A1 inh inconclusive, NPSR antagonist inconclusive
CC(=O)c1[nH]c(C)c(C(=O)N2CCCC(Nc3cccc(F)c3)C2)c1C (stereo not given)	none (no result: JMJD2E inh, ALDH1A1 inh, NPSR antagonist, Coupling enz, GoLoco inh red)
CCCN(CC(=O)Nc1ccc(C(C)=O)cc1)CC(=O)Nc1ccccc1C	ALDH1A1 inh 14.1µM
O=C(Cn1cnc2ccccc21)N/N=C/c1ccccc1[N+](=O)[O-]	ALDH1A1 inh inconclusive
CCn1c(SCC(=O)c2ccc(CNC(C)=O)o2)nnc1-c1cccs1	Sfp PPTase inh 50µM
CCCCN(C(=O)c1ccc(C#N)cc1)c1c(N)n(CCC)c(=O)[nH]c1=O	none (no result: JMJD2E inh, ALDH1A1 inh, NPSR antagonist, GoLoco inh red)
CCCCN=C1NN=C(c2cc3ccccc3o2)CS1	JMJD2E inh 25µM, ALDH1A1 inh inconclusive
CCN(CC)c1ccc(NC(=O)c2ccccc2F)cc1S(=O)(=O)Nc1ccccc1OC	Sfp PPTase inh 14.1µM, ALDH1A1 inh 4.47µM
COC(=O)n1c(=S)oc2cc(Cl)ccc21	Sfp PPTase inh 25.1µM, ALDH1A1 inh 14.1µM
CC(C)(C)OC(=O)N1CCC(CNC(=O)c2cccs2)CC1	none (no result: ALDH1A1 inh)
CCOC(=O)c1c(NC(=O)/C=C/C(=O)O)sc(C)c1-c1ccc(C)c(C)c1	Sfp PPTase inh 25µM, ALDH1A1 inh inconclusive, NPSR antagonist inconclusive
O=C(O)c1ccc(Nc2nc(-c3cccnc3)cs2)cc1	Sfp PPTase inh 89µM (no result: JMJD2E inh, ALDH1A1 inh, NPSR antagonist, GoLoco inh red)
O=C(Nc1cccc(C(=O)Nc2ccc(S(=O)(=O)O)c3cc(S(=O)(=O)O)cc(S(=O)(=O)O)c23)c1)Nc1cccc(C(=O)Nc2ccc(S(=O)(=O)O)c3cc(S(=O)(=O)O)cc(S(=O)(=O)O)c23)c1	Sfp PPTase inh 45µM!, ALDH1A1 inh inconclusive
